# Assay results published in ChEMBL document CHEMBL1201862, “PubChem BioAssay data set” (2004).
# Hit rate of the full screen: of about 400,000 compounds, about 3,700 (0.93%) were called active. Another 3% or so got no clear call; they are omitted. This is one part of a sample in which actives are shown more often than they occur. No cut-off for these calls is given here.
# Biological target: T1, Vitamin D3 receptor (Homo sapiens) (UniProt P11473)
# T1 sequence (whole entry): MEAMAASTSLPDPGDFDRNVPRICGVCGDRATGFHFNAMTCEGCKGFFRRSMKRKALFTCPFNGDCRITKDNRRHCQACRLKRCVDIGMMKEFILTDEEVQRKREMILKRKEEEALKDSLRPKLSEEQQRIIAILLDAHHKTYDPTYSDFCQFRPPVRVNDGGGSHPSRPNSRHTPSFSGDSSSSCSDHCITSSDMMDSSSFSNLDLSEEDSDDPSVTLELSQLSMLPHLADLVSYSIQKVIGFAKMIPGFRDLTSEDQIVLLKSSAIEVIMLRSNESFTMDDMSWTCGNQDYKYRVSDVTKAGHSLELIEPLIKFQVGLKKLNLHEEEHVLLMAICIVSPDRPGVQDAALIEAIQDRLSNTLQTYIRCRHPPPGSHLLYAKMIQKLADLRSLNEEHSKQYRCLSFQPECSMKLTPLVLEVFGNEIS
# Test: Inhibitors of the vitamin D receptor (VDR): qHTS. [Related pubchem assays (depositor defined):AID504855]
# Format: functional
row,Compound,Potency
1,Cl[Te]1(Cl)OCCO1,3.16 µM (active)
